The values that follow come from PubChem BioAssay (NCI).

Compounds without any hit were thinned out: in the full panel of roughly 83,000, 20% have a hit.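 How to read the values: 0–100, growth inhibition (40 = 60% inhibited); 0, no net growth; -100 to 0, cell death (-40 = 40% of starting cells died; -100 = all dead).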 Unmarked numbers belong to inactive results. The source made the active and inactive calls. Rule for the calls: active = growth percent below 10; inactive = the rest.

Test systems include NCI-H23 lung; NCI-H226 lung; HOP-62 NSCLC; NCI-H460 lung; HOP-92 NSCLC; NCI-H522 lung; A549/ATCC NSCLC; 786-0 renal; COLO 205 colon.
Test in all cases: NCI-60 one-dose screen, 48 h (100 = growth as untreated, 0 = no growth, -100 = all killed)
Holding throughout (conditions): 10 µM unless noted

Turning to `CCCCCCCCCCCCCCCCCCOc1ccccc1CC(=O)NCC[N+]1(C)CCCC1`, the growth is 55.3% with NCI-H23 lung; 70.5% in the assay on NCI-H226 lung; 54% in the assay on HOP-62 NSCLC; 34.8% in the assay with NCI-H460 lung; 22.6% with HOP-92 NSCLC; 32.8% in the assay on NCI-H522 lung. Besides, the growth in the assay on A549/ATCC NSCLC is 50.6%; with 786-0 renal it was 70.2%; in the assay on COLO 205 colon, -6.88% (active).

With `CC(O)c1cnc(/C=C2\SC(=S)N(Cc3ccccc3)C2=O)s1` (stereo not drawn), the growth in the assay with NCI-H23 lung is 99.7%; in the assay with NCI-H226 lung it was 90.3%; in the assay with HOP-62 NSCLC it was 39%; in the assay with NCI-H460 lung it was 96.8%; in the assay with HOP-92 NSCLC, 43.7%; in the assay on NCI-H522 lung, 0.337% (active). The growth is 66.7% in the assay on A549/ATCC NSCLC, 59.2% in the assay on 786-0 renal and 35.7% in the assay with COLO 205 colon.

Turning to `O=C1Nc2ccc(I)cc2C1=O`, the growth is 89.7% with NCI-H23 lung; 92.8% in the assay with NCI-H226 lung; 84.4% in the assay on HOP-62 NSCLC; 107% in the assay on NCI-H460 lung; 104% in the assay with HOP-92 NSCLC; 93.4% in the assay on NCI-H522 lung. Besides, the figures for the growth in the assay on A549/ATCC NSCLC, in the assay on 786-0 renal and with COLO 205 colon were 88.7%, 109% and 88.9%, respectively.

Turning to `CCOC(=O)c1nc(Nc2ccc(NC(=O)Nc3ccc(F)cc3)cc2)c2ccccc2n1`, the growth in the assay on NCI-H23 lung was 92.3%; in the assay with NCI-H226 lung it was 90.4%; in the assay with HOP-62 NSCLC it was 97.6%; in the assay with NCI-H460 lung, 99.1%; in the assay on HOP-92 NSCLC, 106%; in the assay on NCI-H522 lung, 98.5%. Moreover, the growth was 102% in the assay on A549/ATCC NSCLC, 106% in the assay with 786-0 renal and 108% in the assay with COLO 205 colon.

Regarding `S=C1CCSC(=S)N1CCCN1C(=S)CCSC1=S`, the growth in the assay with NCI-H23 lung is 81.1%; in the assay with NCI-H226 lung, 101%; in the assay on HOP-62 NSCLC, 90.5%; in the assay with NCI-H460 lung, 97.7%; in the assay on HOP-92 NSCLC, 106%; with NCI-H522 lung, 5.23% (active). The growth in the assay on A549/ATCC NSCLC is 97.7%; in the assay with 786-0 renal it was 44.9%; in the assay on COLO 205 colon, 64.2%.

Regarding `CCOC(=O)c1c(NC(=O)c2ccc(C(C)C)cc2)sc2c(CN(C)C)c(O)ccc12`, the growth in the assay with NCI-H23 lung was 82.2%; in the assay with NCI-H226 lung, 85.2%; in the assay with HOP-62 NSCLC it was 89.9%; in the assay with NCI-H460 lung, 6.2% (active); in the assay on HOP-92 NSCLC it was 69.5%; in the assay on NCI-H522 lung, 97.2%. The growth is 77% in the assay with A549/ATCC NSCLC, -50.5% (active) in the assay with 786-0 renal and -24.5% (active) with COLO 205 colon.

With `COc1ccc(-c2cn(-c3cc(OC)c(OC)c(OC)c3)c(=O)n2C(C)=O)cc1`, the growth in the assay on NCI-H23 lung was 94.9%; in the assay on NCI-H226 lung, 88.1%; with HOP-62 NSCLC it was 83.7%; with NCI-H460 lung, 106%; with HOP-92 NSCLC, 94.2%; with NCI-H522 lung, 73.5%. In addition, the growth was 91.8% in the assay with A549/ATCC NSCLC, 35.4% in the assay on 786-0 renal and 119% in the assay on COLO 205 colon.

`O=C(Nc1cccnc1Nc1ccc(F)cc1)c1cn(Cc2cccc(Oc3ccccc3)c2)nn1`: the growth in the assay on NCI-H23 lung is 74%; with NCI-H226 lung it was 76.6%; in the assay with HOP-62 NSCLC, 84.7%; with NCI-H460 lung, 80.4%; in the assay with HOP-92 NSCLC, 84.8%; with NCI-H522 lung, 64.7%. Moreover, the results for the growth in the assay with A549/ATCC NSCLC, in the assay on 786-0 renal and in the assay with COLO 205 colon were 61%, 79.2% and 91.6%, respectively.

`O=C1Nc2ccccc2[C@]12CC(c1ccccc1)=NN2`: the growth with NCI-H23 lung was 64.3%; in the assay with NCI-H226 lung it was 77.7%; with HOP-62 NSCLC it was 59.6%; with NCI-H460 lung, 21.5%; with HOP-92 NSCLC it was 30.8%; with NCI-H522 lung it was 39.4%. Moreover, the growth in the assay with A549/ATCC NSCLC was 44.3%; with 786-0 renal, 50.7%; in the assay with COLO 205 colon, 3.6% (active).

With `CCOC(=O)/C=C1\S/C(=N\Nc2cc(=O)[nH]c3ccc(Cl)cc23)N(c2ccccc2)C1=O`, the growth is 90.5% with NCI-H23 lung; 89.6% in the assay with NCI-H226 lung; 88% in the assay on HOP-62 NSCLC; 102% in the assay on NCI-H460 lung; 91.7% with HOP-92 NSCLC; 79.7% in the assay with NCI-H522 lung. In addition, the values for the growth in the assay on A549/ATCC NSCLC, with 786-0 renal and with COLO 205 colon were 105%, 93.8% and 65%, respectively.

As to `CC(C)(C)n1cc(-c2ccnc(NCCNS(=O)(=O)c3cccc4ccccc34)c2)c(-c2cccc(F)c2)n1`, the growth in the assay on NCI-H23 lung is 0.565% (active); in the assay with NCI-H226 lung, -25.7% (active); with HOP-62 NSCLC, 26.4%; in the assay with NCI-H460 lung, -26.9% (active); in the assay with NCI-H522 lung, -38.9% (active); in the assay on A549/ATCC NSCLC, 16.3%. Besides, the figures for the growth in the assay on 786-0 renal and in the assay on COLO 205 colon were -91.4% (active) and -67.9% (active), respectively.

Regarding `COc1ccc2c(O)c(/C=C3\N=Nc4ncccc43)oc2c1C[C@H]1CCNC[C@H]1F`, the growth with NCI-H23 lung was -3.41% (active); in the assay with NCI-H226 lung, 1.06% (active); with HOP-62 NSCLC it was 5.59% (active); with NCI-H460 lung it was -26% (active); with HOP-92 NSCLC it was 25.7%; with NCI-H522 lung it was -13.5% (active). Further, the growth with A549/ATCC NSCLC is 0.136% (active); in the assay on 786-0 renal it was -18.6% (active); with COLO 205 colon, -51.8% (active).

Regarding `C=C1C(=O)O[C@H]2[C@H]1CC/C(COC(=O)NCc1ccc(Cn3c(=O)sn(CCI)c3=O)cc1)=C\CC[C@@]1(C)O[C@@H]21`, the growth in the assay with NCI-H23 lung is 88.5%; in the assay with NCI-H226 lung, 85.7%; with HOP-62 NSCLC, 114%; in the assay with NCI-H460 lung it was 98.1%; with NCI-H522 lung it was -92.8% (active); in the assay with A549/ATCC NSCLC, 108%. Also, the values for the growth in the assay on 786-0 renal and with COLO 205 colon were 59.6% and -24.1% (active), respectively.

On to `COc1ccc2[nH]cc(C(c3cc(F)cc(F)c3)c3c[nH]c4ccc(OC)cc34)c2c1`, for which the growth is 67.2% in the assay on NCI-H23 lung; 97.4% in the assay on NCI-H226 lung; 93.4% with HOP-62 NSCLC; 64.4% in the assay with NCI-H460 lung; 54.3% in the assay on HOP-92 NSCLC; 69.3% with NCI-H522 lung. For the same molecule, the growth in the assay with A549/ATCC NSCLC is 69.4%; with 786-0 renal it was 92.4%; with COLO 205 colon it was 78.1%.

As for `CCN1CC(=O)N(/N=C2\C(=O)Nc3ccccc32)C1=S`, the growth with NCI-H23 lung was 91.4%; with NCI-H226 lung, 69.6%; in the assay with HOP-62 NSCLC, 87%; in the assay with NCI-H460 lung, 88.3%; in the assay on HOP-92 NSCLC, 87.8%; in the assay with NCI-H522 lung it was 85.4%. The growth is 98.9% in the assay on A549/ATCC NSCLC, 103% with 786-0 renal and 101% with COLO 205 colon.
